Test systems include T-47D breast; BT-549 breast; MDA-MB-435 melanoma; SW-620 colon; MCF7 breast; HCT-116 colon; HCC-2998 colon; KM12 colon.
Test in all cases: NCI-60 one-dose screen, 48 h (100 = growth as untreated, 0 = no growth, -100 = all killed)
Holding throughout (settings): 10 µM unless noted

The panel holds about 83,000 compounds, 20% with a hit somewhere; the sample as a whole holds those more often.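 96-well plates, one dose, 48 hours. Percent growth reported; active if below 10.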 Values without a mark were called inactive. Calls of active or inactive are those of the source.

For `CCN(CC)CCN1C(=O)c2c(c(C)c3c(oc4cc(O)ccc43)c2C)C1=O`, the growth in the assay with T-47D breast was 89.5%; in the assay with BT-549 breast, 86.7%; in the assay on MDA-MB-435 melanoma, 72.9%; in the assay on SW-620 colon, -50.2% (active); in the assay with MCF7 breast, 3.63% (active); with HCT-116 colon, -85% (active). For the same compound, the growth was 92% in the assay on HCC-2998 colon and -80.1% (active) in the assay with KM12 colon.
With `CCOC(CN=Cc1cc(C)c2[nH]c3ccccc3c2c1C)OCC`, the growth was 94.4% in the assay on T-47D breast; 83.2% with BT-549 breast; 97.8% with MDA-MB-435 melanoma; 99.1% in the assay with SW-620 colon; 88.9% in the assay on MCF7 breast; 94.4% in the assay with HCT-116 colon. The growth with HCC-2998 colon was 113%; in the assay on KM12 colon it was 106%.
Turning to `CC(=O)OC[C@H]1OC(Sc2sc(C(=O)c3ccc(Br)cc3)c(N)c2-c2nc3ccccc3s2)[C@H](OC(C)=O)[C@@H](OC(C)=O)[C@@H]1OC(C)=O` (stereo partly specified), the growth was 73.7% in the assay with T-47D breast; 80.7% in the assay on BT-549 breast; 80.7% in the assay with MDA-MB-435 melanoma; 54% in the assay with SW-620 colon; 62.7% in the assay with MCF7 breast; 18.7% with HCT-116 colon. Also, the results for the growth with HCC-2998 colon and with KM12 colon were 75.9% and 78.3%, respectively.
With `CC(=O)c1nc(Nc2ccc(C)cc2)sc1C`, the growth was 85.6% with T-47D breast; 87.1% in the assay with BT-549 breast; 103% in the assay on MDA-MB-435 melanoma; 97.4% in the assay on SW-620 colon; 87.3% in the assay with MCF7 breast; 90.9% with HCT-116 colon. Further, the growth in the assay on HCC-2998 colon was 101%; in the assay on KM12 colon, 98.6%.
For the compound `C[C@H](NC(=O)[C@@H]1CSSC[C@@H](NC(=O)c2nc3ccccc3cc2O)C(=O)NCC(=O)N1C)c1ccccc1`, the growth was -35.6% (active) in the assay on T-47D breast; 44.3% in the assay with BT-549 breast; 23.9% in the assay with MDA-MB-435 melanoma; -35.4% (active) in the assay with SW-620 colon; -2.09% (active) in the assay on MCF7 breast; 12.8% with HCT-116 colon. The growth with HCC-2998 colon was 55.1%; with KM12 colon, 19.8%.
For the compound `Cc1cc[c-]cc1.Fc1c[c-]c(-c2ccccn2)c(F)c1.[Pt+2].c1ccc(P(C[PH+](c2ccccc2)c2ccccc2)c2ccccc2)cc1`, the growth in the assay with T-47D breast is 8.85% (active); in the assay with BT-549 breast, 20.6%; in the assay on MDA-MB-435 melanoma, 8.28% (active); in the assay with SW-620 colon, 14.6%; in the assay on MCF7 breast, 6.01% (active); with HCT-116 colon, 9.8% (active). For the same compound, the growth is 33.1% in the assay on HCC-2998 colon and 18% with KM12 colon.
As for `C=CC(=O)Nc1cccc(Oc2nccc(Nc3nnc(C4CC4)s3)n2)c1`, the growth in the assay on T-47D breast was 95%; with BT-549 breast it was 101%; in the assay on MDA-MB-435 melanoma it was 99.5%; in the assay on SW-620 colon, 93.3%; with MCF7 breast, 82%; in the assay on HCT-116 colon it was 101%. The growth is 102% in the assay on HCC-2998 colon and 97.5% in the assay on KM12 colon.
Regarding `COc1ccc2nc(NNC(=O)c3cnccn3)c3cccn3c2c1`, the growth in the assay on T-47D breast was 0.223% (active); with BT-549 breast it was 12.7%; with MDA-MB-435 melanoma, 13.5%; in the assay with SW-620 colon, 0.919% (active); with MCF7 breast, -31.6% (active); in the assay with HCT-116 colon, -26.5% (active). The growth with HCC-2998 colon was 37.4%; in the assay on KM12 colon, 4.7% (active).
Regarding `Cc1cc(NCCCCNc2ccnc3cc(Cl)ccc23)nc(Nc2ccc(C(=O)N3CCCC3)cc2)n1`, the growth was -31.2% (active) in the assay with T-47D breast; 93.2% in the assay with BT-549 breast; -45% (active) in the assay on MDA-MB-435 melanoma; -11.8% (active) with SW-620 colon; 12.7% in the assay on MCF7 breast; 2.57% (active) in the assay with HCT-116 colon. Further, the growth in the assay with HCC-2998 colon is 8.57% (active); in the assay on KM12 colon, 55.7%.
Take `Cc1ccc(C(=O)C2=C(O)C(=O)N(Cc3cccnc3)C2c2ccccc2F)o1` (stereo unspecified): the growth is 95.2% in the assay with T-47D breast; 99.2% in the assay with BT-549 breast; 102% in the assay on MDA-MB-435 melanoma; 103% with SW-620 colon; 98.3% in the assay on MCF7 breast; 95.2% in the assay with HCT-116 colon. Moreover, the growth in the assay on HCC-2998 colon is 94.3%; with KM12 colon it was 106%.
Take `O=C(Nc1ccc(Nc2ccncc2)cc1)c1ccc(C(=O)Nc2ccc(Nc3ccncc3)cc2)cc1`: the growth was 33.8% in the assay with T-47D breast; 123% in the assay with BT-549 breast; 48.8% with MDA-MB-435 melanoma; 42.2% with SW-620 colon; 26.8% in the assay on MCF7 breast; 32.7% with HCT-116 colon. The growth in the assay on HCC-2998 colon is 87%; in the assay with KM12 colon, 47.4%.
With `NS(=O)(=O)c1cnccc1Oc1cccc2cccnc12`, the growth in the assay with T-47D breast is 109%; with BT-549 breast it was 93.3%; with MDA-MB-435 melanoma, 108%; in the assay on SW-620 colon, 106%; in the assay with MCF7 breast, 93.4%; in the assay on HCT-116 colon it was 97%. Also, the growth in the assay on HCC-2998 colon was 95.9%; with KM12 colon, 107%.
On to `NC(N)=Nc1nc2ccccc2n2c1nc1ccccc12`, for which the growth was 40.7% in the assay on T-47D breast; 83% in the assay with BT-549 breast; 33.3% in the assay with MDA-MB-435 melanoma; 24.9% in the assay on SW-620 colon; 8.98% (active) with MCF7 breast; 18.2% in the assay with HCT-116 colon. In addition, the growth in the assay on HCC-2998 colon was 46.3%; with KM12 colon, 33.6%.
With `CC/C=C\CCC/C=C1/C(=O)C=C[C@@H]1C/C=C\CCCC(=O)O`, the growth is 55.3% in the assay on T-47D breast; 32.3% in the assay on BT-549 breast; 5.08% (active) in the assay with MDA-MB-435 melanoma; 9.71% (active) in the assay on SW-620 colon; 20.2% in the assay with MCF7 breast; -30.2% (active) in the assay with HCT-116 colon. The growth with HCC-2998 colon is 68.2%; in the assay with KM12 colon, 32%.
On to `CN1CCN(CCCOc2ccc3nc(Nc4ccc(F)c(F)c4)ccc3c2)CC1`, for which the growth with T-47D breast is 14.6%; with BT-549 breast, 79.9%; with MDA-MB-435 melanoma it was -72.3% (active); in the assay on SW-620 colon, -32.2% (active); with MCF7 breast, 11.8%; in the assay on HCT-116 colon it was 5.76% (active). In addition, the values for the growth in the assay on HCC-2998 colon and in the assay on KM12 colon were -24.6% (active) and 11.8%, respectively.
As for `CN1C(=O)N(C)C2C1NN=c1s/c(=C\c3ccccc3)c(=O)n12` (stereo unspecified), the growth with T-47D breast was 37.9%; with BT-549 breast it was 55.5%; with MDA-MB-435 melanoma, -26.1% (active); in the assay on SW-620 colon it was 21.7%; with MCF7 breast it was 15.4%; in the assay with HCT-116 colon, 22.5%. The results for the growth in the assay with HCC-2998 colon and in the assay on KM12 colon were 82.5% and 23.3%, respectively.
For `COC(=O)[C@]12CC[C@@H](C)[C@H](C)[C@@H]1C1=CC[C@@H]3[C@@]4(C)C(C=O)=C[C@@](C)(COC(=O)c5ccco5)[C@@H]4C(=O)C[C@@]3(C)[C@]1(C)CC2`, the growth in the assay with T-47D breast was 0.38% (active); with BT-549 breast it was 12.9%; in the assay with MDA-MB-435 melanoma, -10.1% (active); in the assay with SW-620 colon it was 31.4%; in the assay with MCF7 breast, 20.4%; in the assay with HCT-116 colon it was 12.6%. In addition, the growth in the assay with HCC-2998 colon was 38.9%; in the assay on KM12 colon it was 23.1%.
As for `CCCCCS(=O)(=O)Nc1ccc(C(=O)O)cc1`, the growth in the assay on T-47D breast is 89.2%; in the assay with BT-549 breast, 107%; with MDA-MB-435 melanoma, 106%; with SW-620 colon, 106%; with MCF7 breast, 97%; with HCT-116 colon it was 102%. For the same compound, the growth in the assay on HCC-2998 colon was 114%; in the assay with KM12 colon, 103%.
For `COc1cc(/C=C2\C(=O)ON=C2C)cc(OC)c1OC`, the growth with T-47D breast was 97.9%; in the assay with BT-549 breast, 112%; with MDA-MB-435 melanoma, 102%; with SW-620 colon, 97.7%; with MCF7 breast it was 97%; in the assay on HCT-116 colon, 104%. The growth in the assay with HCC-2998 colon is 94.5%; in the assay on KM12 colon, 100%.
In the case of `CC(=O)OC1CCC2(C)C(=CC3C4CCC(=O)C4(C)CCC32)C1` (stereo unspecified), the growth is 105% with T-47D breast; 95.9% with BT-549 breast; 116% in the assay on MDA-MB-435 melanoma; 104% with SW-620 colon; 97.6% in the assay on MCF7 breast; 100% in the assay on HCT-116 colon. Besides, the growth was 102% with HCC-2998 colon and 107% in the assay with KM12 colon.
For `O=C(/C=C/c1c(Cl)nc2sccn12)c1nccs1`, the growth with T-47D breast is 87.5%; in the assay with BT-549 breast, 109%; in the assay on MDA-MB-435 melanoma, 91.9%; in the assay with SW-620 colon, 77.8%; in the assay on MCF7 breast, 76.2%; with HCT-116 colon it was 81.1%. The results for the growth with HCC-2998 colon and in the assay with KM12 colon were 102% and 89.7%, respectively.
On to `O=c1c2cc(F)ccc2sc2c(NCCCN3CCCC3)nc3ccccc3c12`, for which the growth was 64.6% with T-47D breast; 70.6% in the assay on BT-549 breast; 20.6% in the assay with MDA-MB-435 melanoma; 20.4% in the assay on SW-620 colon; -24.8% (active) with MCF7 breast; 24.2% in the assay with HCT-116 colon. For the same compound, the growth with HCC-2998 colon was 22.1%; with KM12 colon, 27.7%.
For `Cc1ccc(NS(=O)(=O)c2ccc3c(c2)C(=O)CC(c2ccc(C(=O)C(C)C)cc2)N3)cc1C` (stereo unspecified), the growth was 39.8% with T-47D breast; 65.6% in the assay on BT-549 breast; 58.3% in the assay with MDA-MB-435 melanoma; 70.5% in the assay on SW-620 colon; 37.4% with MCF7 breast; 54% in the assay with HCT-116 colon. The growth was 89.9% in the assay on HCC-2998 colon and 71.9% with KM12 colon.
`N=C1C(c2nc(-c3ccc(Br)cc3)cs2)=C(O)CN1CC1CCCO1` (stereo unspecified): the growth with T-47D breast is 95.7%; in the assay on BT-549 breast, 106%; in the assay on MDA-MB-435 melanoma it was 88.8%; with SW-620 colon it was 60%; with MCF7 breast it was 78.4%; in the assay on HCT-116 colon it was 25.7%. Further, the figures for the growth in the assay on HCC-2998 colon and in the assay with KM12 colon were 95.1% and 86.6%, respectively.
As for `COc1ccc(N=Nc2ccc(O)c(=O)cc2)cc1`, the growth was -0.237% (active) with T-47D breast; 22% in the assay on BT-549 breast; 25.1% with MDA-MB-435 melanoma; 21.7% in the assay with SW-620 colon; 5.65% (active) in the assay with MCF7 breast; 24.7% in the assay with HCT-116 colon. Also, the growth in the assay on HCC-2998 colon was 36.2%; with KM12 colon, 18.2%.
On to `C(=N\Nc1ncc(-c2cc3cc4c(cc3o2)OCO4)s1)/c1ccco1`, for which the growth with T-47D breast was 35.2%; with BT-549 breast, 48.6%; in the assay with MDA-MB-435 melanoma, 69%; with SW-620 colon it was 2.26% (active); in the assay on MCF7 breast it was 13.7%; with HCT-116 colon it was -13.6% (active). The values for the growth with HCC-2998 colon and with KM12 colon were 62.7% and 15.8%, respectively.
Regarding `CC1CC(C(C)(C)C)C(=O)C(C(C)(C)C)C1` (stereo unspecified), the growth was 111% in the assay with T-47D breast; 110% in the assay with BT-549 breast; 103% in the assay with MDA-MB-435 melanoma; 101% in the assay with SW-620 colon; 108% with MCF7 breast; 108% with HCT-116 colon. Also, the growth in the assay with HCC-2998 colon is 111%; in the assay with KM12 colon, 108%.

These data come from PubChem BioAssay (NCI).
